KB-3-1 tox = KB-3-1 parental cell cytotoxicity; KB-3-1 viability, CellTiter-Glo ATP luminescence, 72 h; Potency, µM (doses to about 46.1 µM), usual class: cytotoxic; actives 1.4% (n = 400,000); AID 1347075; note: nearly all actives have a fitted effect of over 60% in size
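72 h, 37 °C compound treatment of KB-3-1 parental cells; CellTiter-Glo added, 10 min, luminescence read. Data corrected against DMSO-only plates and normalized before curve fitting.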
TDP1 cell noCPT = qHTS for Inhibitors of human tyrosyl-DNA phosphodiesterase 1 (TDP1): qHTS in cells in absence of CPT; DT40 Tdp1-/- hTDP1 cells, no CPT, ATP luminescence, 48 h; Potency, µM (titrated, usually from 46.2 µM), inactives show at the top dose activity change, negative = growth inhibition, hits mostly inhibitors; actives 15% (n = 420,000); note: nearly all actives have a fitted effect of over 55% in size
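Stably hTDP1-transfected Tdp1-null chicken DT40 cells were treated with library compounds minus camptothecin and grown for at least 48 hr at 37 °C, after which cellular ATP was quantified by luminescence.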
HT1080 IDH1KD tx = kills HT-1080 cells with IDH1 knockdown. actives 2% (n = 360,000). HT-1080 IDH1 knockdown viability, ATP luminescence, 48 h. AID 686971. Potency, µM (series often up to 46.1 µM), for inactives: at the highest dose activity, negative = toxicity, most hits filed as cytotoxic;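 note: 0% = DMSO wells and -100% = cell-free medium wells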
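Using the IDH1-knockdown HT-1080 line run in the same batch and compound series as the NT line, viability after 48 h at 37 °C was determined by CellTiter-Glo luminescence and expressed as % activity.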
KB-V1 MDR tox = kills drug-selected multidrug resistant KB-V1 cells. KB-V1 MDR cells viability, CellTiter-Glo, 72 h. Potency, µM (top dose mostly 46.1 µM), actives largely listed as cytotoxic. actives 3.4% (n = 400,000); note: nearly all actives have a fitted effect of over 60% in size
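Cytotoxicity toward P-gp-expressing KB-V1 cells was determined as loss of CellTiter-Glo luminescence after 72 h at 37 degrees C. Compounds were tested in quantitative HTS format across a concentration range, with curves fitted to normalized data.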
TDP1 cell CPT = growth inhibition of DT40 Tdp1-/-;hTDP1 cells with camptothecin (screen for TDP1 inhibitors). chicken DT40 Tdp1-/-;hTDP1 cells + 20 nM CPT, ATP luminescence, 48 h. Potency, µM (top dose mostly 46.2 µM), for the others: top-dose activity change, negative = growth inhibition, hits mostly inhibitors. actives 12% (n = 420,000). AID 686979; note: nearly all actives have a fitted effect of over 55% in size
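Chicken DT40 Tdp1-/- cells complemented with human TDP1, 400 cells/well, exposed to compounds plus 20 nM camptothecin for at least 48 h at 37 C; viability read as ATP content by CellTiter-Glo luminescence.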
HT1080NT lethal = kills 2HG-producing HT-1080-NT fibrosarcoma cells; HT-1080-NT fibrosarcoma viability, CellTiter-Glo ATP luminescence, 48 h; Potency, µM (titrated, usually from 46.1 µM), without a hit: at the top dose activity, negative = less viability, hits mostly cytotoxic; actives 1.6% (n = 360,000); AID 686970;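 note: NT is the 2HG producing partner of a matched IDH1 knockdown line; 0% = DMSO-treated cells and -100% = media-only wells without cells; nearly all actives have a fitted effect of over 55% in size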
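Toxicity toward the 2HG-producing NT line was scored as %Activity, normalised to DMSO and no-cell wells, from CellTiter-Glo luminescence after 48 hours' treatment.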
Active calls of the source: *; i = inactive; ? = inconclusive; · = no result shown; ! = not confirmed by another sample; [ ] = dose if it differs, or a comment. The list is not random: actives were taken first. Their share in the collection is about 19%. Calls come from the whole dose curve; as a rule, active = well fitted curve in the direction sought with a large enough effect; inconclusive = small, poorly fitted or top-dose-only effect, or another doubt; inactive = no such curve, though single readings can be large; an effect the other way counts as inactive or inconclusive. Unless noted, % is set by controls: 0 for no effect and ±100 for the full control effect; potency is the fitted concentration of half-maximal effect.

SMILES | KB-3-1 tox | TDP1 cell noCPT | HT1080 IDH1KD tx | KB-V1 MDR tox | TDP1 cell CPT | HT1080NT lethal
CC(=O)c1ccccc1-c1ccc2c(c1)CC(CNC(=O)c1cc(C)on1)O2 (stereo not given) | · | ? | · | · | -7.0%[9.04 µM] | ·
CCOC(=O)c1c(NC(=O)CSc2nnnn2-c2ccccc2)sc2c1CC(C)(C)NC2(C)C | i | ? | 23.1µM* | i | 16.4µM* | ?
CN(c1ccccc1C(=O)Nc1cccc(Cl)c1Cl)S(C)(=O)=O | i | -9.4% | -3.5% | 16.4µM* | -2.6% | -2.8%
CCOc1ccc(CNC(=O)c2cccc(NC(=O)N3CCSc4ncccc43)c2)cc1 | i | 23.1µM* | · | i | ? | ·
COc1cccc(NC(=O)CCNC(=O)Cn2cnc3ccccc3c2=O)c1 | i | 5.3% | · | i | 4.4% | ·
CC1CCN(CC2CCN(C(=O)NCc3ccc(F)cc3)CC2)CC1 | i | -17.4% | · | i | -13.2% | ·
CC1Sc2ccc(S(=O)(=O)N3CCC(C(=O)NCc4ccc(Cl)cc4)CC3)cc2NC1=O (stereo not given) | ? | 14.6µM* | ? | i | 16.4µM* | ?
Cc1nc(CS(=O)(=O)c2ccc(Cl)cc2)sc1C(=O)O | i | -5.9% | 6.7% | i | 5.2% | 15.7%
COc1ccc(C)cc1NC(=O)c1ccc2c(c1)nnn2C1CCCC1 | i | ? | · | i | ? | ·
Cc1ccc(S(=O)(=O)N2CCN(C(=O)c3cc4c(s3)CCC(C)C4)CC2)cc1 (stereo not given) | i | 16.4µM* | 3.3% | i | ? | 2.5%
CCOc1ccccc1CNC(=O)c1ccc(N2Cc3ccccc3Oc3ncccc32)s1 | i | 14.6µM* | · | i | ? | ·
CN(C)C1=NC[C@H](Cc2ccccc2)N1CC1CCC(C(C)(C)C)CC1 (stereo not given in full) | i | 13µM* | -13.2% | i | 20.6µM* | -26.3%
CC[C@]12c3[nH]c4ccccc4c3CCN1C(=O)C(CC(=O)NCc1ccco1)C[C@@H]2C(=O)N1CCN(C(=O)C2CC2)CC1 (stereo not given in full) | i | -4.0% | 1.8% | i | -4.2% | -0.2%
CCc1ccc(C2CC(c3ccccc3)Nc3nc(N)nn32)cc1 (stereo not given) | i | -19.0% | 11.3% | i | -6.2% | 1.9%
O=S(=O)(Nc1nc2ccccc2nc1N1CCN(CCO)CC1)c1cc(F)ccc1F | i | 20.8% | -2.9% | i | 23.1µM* | 0.3%
Cc1cccc(NC(=S)NC(C)C(c2cccs2)N2CCN(C)CC2)c1C (stereo not given) | i | -2.3% | -0.7% | i | -18.6% | -13.7%
Cc1ccccc1NC(=O)CCc1c(C)nn(-c2ccc(N3CCCCC3)nn2)c1C | i | 20.6µM*! | 9.0% | i | 16.4µM* | -6.2%
CCOC(=O)C1=C(C)NC(=S)NC1c1ccco1 (stereo not given) | i | ? | 0.6% | i | -2.5% | -2.7%
CCCCCCCCS(=O)C1CCS(=O)(=O)C1 (stereo not given) | i | ? | -0.1% | i | -19.0% | -3.7%
O=C(CC1CCS(=O)(=O)C1)Nc1ccc[nH]c1=O (stereo not given) | i | -10.6% | 7.1% | i | -4.9% | -0.6%
O=C(C[C@H]1C[C@H](C(=O)N2CCOCC2)[C@@]2(CCC3CCCC3)c3[nH]c4cc(-c5ccco5)ccc4c3CCN2C1=O)NCC12CC3CC(CC(C3)C1)C2 | ? | ? | -18.6% | i | 14.6µM* | -1.4%
COc1ccc(NC(=O)CS(=O)(=O)c2cn(CC(=O)N3CCOCC3)c3ccccc23)cc1 | i | -5.0% | 1.6% | i | 4.3% | -5.4%
CSc1ccccc1C(=O)N1CCc2ccc(NC(=O)c3ccccn3)cc2C1 | ? | 11.6µM* | ? | ? | 13µM* | ?
O=C(NC1CCc2ccccc21)c1cc(COc2cncc(Cl)c2)on1 (stereo not given) | i | ? | -22.8% | i | 9.2µM* | 1.6%
CCOC(=O)c1cnc(SC)nc1Oc1cccc(NS(=O)(=O)c2ccc(C)cc2)c1 | i | 16.4µM* | 17.6% | i | ? | 17.7%
SMILES | KB-3-1 tox | TDP1 cell noCPT | HT1080 IDH1KD tx | KB-V1 MDR tox | TDP1 cell CPT | HT1080NT lethal
Cc1[nH]c2ccccc2c1C(=O)CN(C)c1ccccc1 | ? | ? | · | i | -113.7% | ·
Cc1ccc(C(=O)NNC(=S)NC(=O)COc2ccccc2)cc1 | i | 6.51µM* | -22.8% | i | 14.6µM* | ?
COC(=O)N1CCC2(CC1)CN(C(=O)Nc1cccc(C#N)c1)C2 | · | 1.5% | · | · | -10.3% | ·
CCCCn1c(-c2cccnc2)n[nH]c1=S | i | 4.5% | -7.9% | i | -3.4% | 7.3%
CC(=O)Oc1ccc(-c2cc3c(OC(C)=O)cc(OC(C)=O)cc3oc2=O)cc1 | i | -10.1% | -1.4% | i | 0.9% | -6.9%
CCNS(=O)(=O)c1ccc(OCCNS(C)(=O)=O)cc1 | i | ? | 2.0% | i | -18.7% | 4.2%
COc1cccc(Cn2ccn(-c3ccc(F)cc3)c(=O)c2=O)c1 | · | 0.7% | · | · | -4.1% | ·
CC1(c2nnc(Cc3ccccc3)o2)CC(c2ccc([N+](=O)[O-])cc2)=NO1 (stereo not given) | i | ? | -0.3% | i | -43.1% | -1.2%
Nc1ccc(-c2cnc(N)c(C(=O)c3cccnc3)n2)cn1 | ? | 3.66µM* | -3.3% | i | 1.84µM* | -8.4%
Cc1ccccc1OCC(=O)NCC(=O)OCC(=O)c1ccc([N+](=O)[O-])cc1 | i | 11.2µM* | 1.2% | i | 25.9µM* | 0.1%
CCC1(C2CCN(C(=O)c3ccc(C)cc3C)CC2)NC(=O)N(CCc2scnc2C)C1=O (stereo not given) | · | -19.4% | · | · | -4.6%[9.04 µM] | ·
O=C1C2=C(Nc3ccccc3SC2c2ccc(Cl)c(Cl)c2)c2ccccc21 (stereo not given) | ? | 25.9µM* | · | ? | 14.6µM* | ·
Cc1ccc(-c2nnc(Oc3cccc(C)c3)c3ccccc23)cc1 | i | ? | 1.0% | i | ? | 2.9%
Cc1cc(C)cc(C(=O)N2CC(C)OC(C)C2)c1 (stereo not given) | i | 0.9% | -1.5% | i | -1.1% | -0.3%
C[C@H]1C[C@H]2[C@@H]3CCC4=CC(=O)C=C[C@]4(C)[C@H]3C(=O)C[C@]2(C)[C@@]1(O)C(=O)CO | · | -25.1% | · | · | -11.5% | ·
CCOC(=O)N1CCN(C(=O)c2sc3nc(-c4ccc(F)cc4)cn3c2C)CC1 | i | ? | 7.2% | 7.31µM* | ? | 5.2%
O=C(NC(Cc1ccccc1)C(=O)N1CCN(c2ccccc2O)CC1)c1ccccc1 (stereo not given) | i | 16.4µM* | -17.7% | i | ? | -26.7%
CCOc1ccc(S(=O)(=O)Nc2cccc(-c3ccc(OCC)nn3)c2)cc1 | i | 16.4µM* | · | i | 11.6µM* | ·
CCCn1c(SCc2nc(-c3ccccc3OCC)no2)nnc1-c1ccc(Cl)cc1 | i | 18.4µM* | · | i | ? | ·
CC(C)=CCn1cnc2c1c(=O)n(C)c(=O)n2C | · | 4.5%[9.04 µM] | · | · | -4.8%[9.04 µM] | ·

Screens (PubChem BioAssay)
